Test results: PubChem BioAssay (EPA / NIEHS)
Several values for one entry are separate records, joined by “and”; a condition that tells them apart may be missing. Identical values can stand only once. Inconclusive results are not listed. The source holds several records for some structures; these can differ, active in one and inactive in another. Activity calls are given as the source filed them. Rule for the calls, unless noted: active = hit-call score of the fitted dose curve at least 0.9, where 1 is the maximum; inconclusive = response in the unintended direction; inactive = score below 0.9.

How the values were obtained:
[1] = ATG_TCF_b_cat_CIS: Attagene CIS-FACTORIAL HepG2 Assay for human T-Cell-Factor with beta-catenin (TCF/b-cat) (AID 2282965; active = hit-call score of the fitted dose curve at least 0.9, where 1 is the maximum; inactive = score below 0.9); settings: HepG2 TCF/beta-catenin cis-reporter transcription, actives raise or lower the signal
Method in brief: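 HepG2 cells transiently transfected with multiple cis-promoter-regulated reporter transcription units, so endogenous transcription factor activity is measured. Reporter mRNA read 24 hours after dosing by RT-PCR, fluorescent labelling and capillary electrophoresis; bidirectional fitting against DMSO.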

[2] = ATG_TAL_CIS: Attagene CIS-FACTORIAL HepG2 Assay for human TAL Basal Promoter (AID 2282966; active = hit-call score of the fitted dose curve at least 0.9, where 1 is the maximum; inactive = score below 0.9;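 note: background control endpoint measuring basal TAL promoter reporter mRNA not a specific factor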); settings: HepG2 Attagene cis-factorial TAL promoter reporter; actives raise or lower the signal
Method in brief: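 Human hepatoma HepG2 cells, transfected with promoter-regulated reporter units, were treated 24 h. Reporter transcript levels, measured through RT-PCR and capillary electrophoresis, were fitted for gain or loss relative to DMSO.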

[3] = ATG_TGFb_CIS: Attagene CIS-FACTORIAL HepG2 Assay for human Transforming Growth Factor (TGF) (AID 2282967; active = hit-call score of the fitted dose curve at least 0.9, where 1 is the maximum; inactive = score below 0.9); settings: HepG2 Attagene CIS TGFb reporter, mRNA transcription; actives raise or lower the signal
Method in brief: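 Endogenous TGFB1-linked transcription factor activity read as reporter mRNA via RT-PCR and capillary electrophoresis, 24 h after dosing transiently transfected HepG2 cells. Gain or loss of signal fitted relative to DMSO.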

[4] = ATG_VDRE_CIS: Attagene CIS-FACTORIAL HepG2 Assay for human Vitamin D Receptor Element (VDRE) (AID 2282968; active = hit-call score of the fitted dose curve at least 0.9, where 1 is the maximum; inactive = score below 0.9); settings: HepG2 VDRE cis-reporter transcription, actives raise or lower the signal
Method in brief: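 Steps: transfect HepG2 with multiple reporter transcription units; dose chemicals 24 h; isolate RNA; RT-PCR; label with 6-FAM primer extension; HpaI digest; capillary electrophoresis. Curves fitted both directions against DMSO.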

[5] = molecular target: Nuclear receptor subfamily 1 group I member 3 (Homo sapiens) (UniProt Q14994); assay: ATG_CAR_TRANS: Attagene TRANS-FACTORIAL HepG2 Assay for human Constitutive Androstane Receptor (CAR) (AID 2282969); settings: HepG2 Attagene TRANS-FACTORIAL CAR reporter;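 note: activators raise reporter mRNA above DMSO so AC50 marks induction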
Method in brief: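 Steps: transient transfection of HepG2 with multiple GAL4-UAS reporter units; 24 h compound incubation; RNA isolation, RT-PCR, 6-FAM primer extension, HpaI digest; capillary electrophoresis. Gain-of-signal relative to DMSO negative control.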

[6] = molecular target: Estrogen receptor (Homo sapiens) (UniProt P03372); assay: ATG_ERa_TRANS: Attagene TRANS-FACTORIAL HepG2 Assay for human Estrogen Receptor alpha (ERa) (AID 2282970); settings: HepG2 Attagene TRANS ERa GAL4 reporter, mRNA
Method in brief: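 Signal derives from fluorescence of labelled reporter PCR fragments separated by capillary electrophoresis. HepG2 cells transiently carrying multiple GAL4-UAS reporter units were treated 24 hours, and induction above DMSO baseline was fitted as activity.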

[7] = molecular target: X-box-binding protein 1 (Homo sapiens) (UniProt P17861); assay: ATG_Xbp1_CIS: Attagene CIS-FACTORIAL HepG2 Assay for human X-box Binding Protein 1 (XBP1) (AID 2282972; active = hit-call score of the fitted dose curve at least 0.9, where 1 is the maximum; inactive = score below 0.9); settings: HepG2 XBP1 cis-element reporter, Attagene multiplex; actives raise or lower the signal
Method in brief: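 Multiplexed cis-reporter readout in transfected HepG2 liver cells. Exposure lasted 24 hours. Activity in either direction was fitted against DMSO as negative control and baseline.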

[8] = ATG_M_19_TRANS: Attagene TRANS-FACTORIAL HepG2 Assay for M19 Transcription Factor (Internal Marker) (AID 2282974); settings: HepG2 Attagene TRANS-FACTORIAL M19 internal marker reporter
Method in brief: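 24 h chemical exposure of transiently transfected HepG2 (MRTU library). RNA → oligo(dT) RT → PCR → 6-FAM labelling → HpaI cut → CE fluorescence. Positive-direction fit vs DMSO baseline; background internal-marker readout.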

[9] = molecular target: Glucocorticoid receptor (Homo sapiens) (UniProt P04150); assay: ATG_GR_TRANS: Attagene TRANS-FACTORIAL HepG2 Assay for human Glucocorticoid Receptor (GR) (AID 2282978); settings: HepG2 Attagene TRANS GR reporter, mRNA transcription;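 note: activators score as hits since higher reporter transcript over DMSO is fitted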
Method in brief: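 Transient MRTU transfection of HepG2 (GAL4-UAS reporters, exogenous NR-GAL4 chimeras), 24 h dosing. Readout: reporter transcript via RT-PCR + capillary electrophoresis fluorescence. Positive direction vs DMSO baseline.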

[10] = molecular target: Bile acid receptor (Homo sapiens) (UniProt Q96RI1); assay: ATG_FXR_TRANS: Attagene TRANS-FACTORIAL HepG2 Assay for Farnesoid X Receptor (FXR) (AID 2282979); settings: HepG2 Attagene TRANS FXR-GAL4 reporter transcription;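 note: hits raise reporter mRNA above DMSO so AC50 marks FXR activation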
Method in brief: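 After 24 h chemical treatment of transfected HepG2 cells, GAL4-UAS reporter transcripts driven by an exogenous FXR-GAL4 fusion were measured by RT-PCR and capillary electrophoresis. Increases over DMSO were fitted.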

[11] = molecular target: Hepatocyte nuclear factor 4-alpha (Homo sapiens) (UniProt P41235); assay: ATG_HNF4a_TRANS: Attagene TRANS-FACTORIAL HepG2 Assay for human Hepatocyte Nuclear Factor 4 alpha (HNF4a) (AID 2282982); settings: HepG2 HNF4a transactivation reporter, mRNA readout
Method in brief: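 In this trans-factorial format, a chimeric HNF4a-GAL4 fusion drives a GAL4-UAS reporter in transfected HepG2 liver cells. After 24 h treatment, reporter mRNA induction is measured by RT-PCR with capillary electrophoresis, relative to DMSO.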

[12] = ATG_M_32_TRANS: Attagene TRANS-FACTORIAL HepG2 Assay for M32 Transcription Factor (Internal Marker) (AID 2282984); settings: HepG2 Attagene TRANS M32 internal marker reporter
Method in brief: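 After 24 h dosing of transfected HepG2 cells, total RNA was reverse-transcribed, reporter sequences PCR-amplified, 6-FAM labelled by primer extension and HpaI-digested before capillary electrophoresis. Signal increase over DMSO was fitted.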

[13] = molecular target: Nuclear receptor subfamily 4 group A member 2 (Homo sapiens) (UniProt P43354); assay: ATG_NURR1_TRANS: Attagene TRANS-FACTORIAL HepG2 Assay for human Nuclear Receptor Related Protein 1 (NURR1) (AID 2282985); settings: HepG2 Attagene TRANS reporter, mRNA readout
Method in brief: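 Chimeric NR-Gal4 fusion activity measured in HepG2 after 24 h treatment. Reporter transcripts detected by RT-PCR and capillary electrophoresis fluorescence; positive-direction curve fitting against DMSO.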

[14] = molecular target: Transcriptional activator Myb (Homo sapiens) (UniProt P10242); assay: ATG_Myb_CIS: Attagene CIS-FACTORIAL HepG2 Assay for human Myeloblastosis (Myb) Proto-Oncogene Transcription Factor (AID 2282986; active = hit-call score of the fitted dose curve at least 0.9, where 1 is the maximum; inactive = score below 0.9); settings: HepG2 Attagene CIS-FACTORIAL Myb reporter transcription; actives raise or lower the signal
Method in brief: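 HepG2, transient MRTU transfection (cis-element promoters, endogenous TF activity), 24 h compound exposure. Readout: reporter mRNA via RT-PCR, 6-FAM labeling, HpaI digest, capillary electrophoresis. Gain/loss fit vs DMSO.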

[15] = molecular target: Oxysterols receptor LXR-alpha (Homo sapiens) (UniProt Q13133); assay: ATG_LXRa_TRANS: Attagene TRANS-FACTORIAL HepG2 Assay for human Liver X Receptor alpha (LXRa) (AID 2282980); settings: HepG2 Attagene TRANS reporter, LXRa transactivation
Method in brief: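 In this multiplexed TRANS system, compounds act on HepG2 cells carrying GAL4-UAS reporter units and a receptor-GAL4 fusion for 24 h. Induced reporter RNA is amplified, fluorescently labelled and sized by capillary electrophoresis, with DMSO as baseline.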

[16] = molecular target: Oxysterols receptor LXR-beta (Homo sapiens) (UniProt P55055); assay: ATG_LXRb_TRANS: Attagene TRANS-FACTORIAL HepG2 Assay for human Liver X Receptor beta (LXRb) (AID 2282981); settings: HepG2 Attagene TRANS GAL4-LXRb reporter, mRNA
Method in brief: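 Measures induction of a Gal4-driven reporter transcript in HepG2 cells expressing an exogenous LXRb-Gal4 fusion. Cells are exposed to compound for 24 h before RNA isolation and RT-PCR with capillary electrophoresis detection.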

[17] = molecular target: Estrogen-related receptor gamma (Homo sapiens) (UniProt P62508); assay: ATG_ERRg_TRANS: Attagene TRANS-FACTORIAL HepG2 Assay for human Estrogen-Related Receptor gamma (ERRg) (AID 2282977); settings: HepG2 Attagene TRANS reporter, ERRg transactivation;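 note: hits increase reporter signal over DMSO so potencies reflect activators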
Method in brief: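 Induction of reporter transcripts through a chimeric NR-Gal4 protein is quantified in transfected human HepG2 liver cells after 24 h chemical exposure, using RT-PCR with capillary electrophoresis detection and DMSO as baseline.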

[18] = ATG_M_06_TRANS: Attagene TRANS-FACTORIAL HepG2 Assay for M06 Transcription Factor (Internal Marker) (AID 2282983); settings: HepG2 Attagene TRANS M06 internal marker reporter
Method in brief: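 Multi-reporter-transfected HepG2, 24 h treatment; reporter transcripts quantified via RT-PCR, primer-extension labelling and CE. DMSO-normalized gain-of-signal fit.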

[19] = molecular target: Steroid hormone receptor ERR1 (Homo sapiens) (UniProt P11474); assay: ATG_ERRa_TRANS: Attagene TRANS-FACTORIAL HepG2 Assay for human Estrogen-Related Receptor alpha (ERRa) (AID 2282971); settings: HepG2 Attagene TRANS reporter, ERRa transactivation
Method in brief: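 Signal gain relative to DMSO for an ERRa-Gal4 chimeric receptor, read as reporter mRNA by RT-PCR/capillary electrophoresis. Human HepG2 liver cells, transient multiplex reporter transfection, 24 h chemical exposure.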

[20] = ATG_GAL4_TRANS: Attagene TRANS-FACTORIAL HepG2 Assay for GAL4 (Internal Marker) (AID 2282976); settings: HepG2 Attagene TRANS GAL4 internal marker reporter
Method in brief: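 Liver HepG2 line bearing multiplexed GAL4-UAS reporter constructs; 24 h chemical treatment. Transcripts were quantified as fluorescent fragments on capillary electrophoresis after RT-PCR and HpaI cut, with activity fitted upward from DMSO.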

Sequence of Oxysterols receptor LXR-alpha (Homo sapiens) (Q13133 whole entry, looked up, the tested form may be a part): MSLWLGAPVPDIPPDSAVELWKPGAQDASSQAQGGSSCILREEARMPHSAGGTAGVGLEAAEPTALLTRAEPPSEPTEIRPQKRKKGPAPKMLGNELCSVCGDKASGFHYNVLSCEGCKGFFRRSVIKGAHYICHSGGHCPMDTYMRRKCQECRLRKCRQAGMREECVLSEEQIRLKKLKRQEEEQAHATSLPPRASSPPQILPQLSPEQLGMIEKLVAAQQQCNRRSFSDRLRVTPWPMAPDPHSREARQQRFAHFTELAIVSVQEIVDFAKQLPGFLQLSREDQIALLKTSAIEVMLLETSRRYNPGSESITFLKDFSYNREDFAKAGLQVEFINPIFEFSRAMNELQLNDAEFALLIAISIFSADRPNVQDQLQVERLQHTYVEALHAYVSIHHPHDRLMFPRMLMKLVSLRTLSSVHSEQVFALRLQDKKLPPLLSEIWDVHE
Sequence of Transcriptional activator Myb (Homo sapiens) (P10242 whole entry, looked up): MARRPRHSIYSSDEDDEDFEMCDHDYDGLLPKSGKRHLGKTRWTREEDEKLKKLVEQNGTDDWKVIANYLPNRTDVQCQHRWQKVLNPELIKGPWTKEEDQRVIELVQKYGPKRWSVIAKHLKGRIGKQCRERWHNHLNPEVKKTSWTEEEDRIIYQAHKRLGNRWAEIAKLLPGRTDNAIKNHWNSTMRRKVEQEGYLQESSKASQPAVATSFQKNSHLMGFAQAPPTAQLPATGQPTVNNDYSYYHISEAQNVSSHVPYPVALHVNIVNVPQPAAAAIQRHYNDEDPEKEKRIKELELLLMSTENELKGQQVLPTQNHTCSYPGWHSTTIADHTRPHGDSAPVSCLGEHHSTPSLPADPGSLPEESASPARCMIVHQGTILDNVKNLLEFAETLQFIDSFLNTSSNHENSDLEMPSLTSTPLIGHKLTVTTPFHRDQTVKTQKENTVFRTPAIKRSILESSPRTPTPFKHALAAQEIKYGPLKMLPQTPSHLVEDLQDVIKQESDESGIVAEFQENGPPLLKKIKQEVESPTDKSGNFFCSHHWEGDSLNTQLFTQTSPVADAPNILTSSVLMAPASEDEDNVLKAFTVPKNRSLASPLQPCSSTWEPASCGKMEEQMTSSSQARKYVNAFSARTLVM
Sequence of Oxysterols receptor LXR-beta (Homo sapiens) (P55055 whole entry, looked up, the tested form may be a part): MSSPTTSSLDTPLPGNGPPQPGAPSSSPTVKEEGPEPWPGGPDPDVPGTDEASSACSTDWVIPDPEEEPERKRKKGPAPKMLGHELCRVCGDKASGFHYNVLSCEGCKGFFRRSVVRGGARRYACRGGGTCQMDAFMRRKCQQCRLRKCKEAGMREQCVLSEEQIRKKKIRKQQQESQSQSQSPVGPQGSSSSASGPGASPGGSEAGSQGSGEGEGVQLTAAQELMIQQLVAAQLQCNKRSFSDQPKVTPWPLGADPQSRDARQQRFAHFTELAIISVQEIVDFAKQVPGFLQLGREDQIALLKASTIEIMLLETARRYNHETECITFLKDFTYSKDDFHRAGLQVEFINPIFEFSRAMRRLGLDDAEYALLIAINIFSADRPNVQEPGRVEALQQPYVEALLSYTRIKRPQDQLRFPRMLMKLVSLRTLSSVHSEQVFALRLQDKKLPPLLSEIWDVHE
Sequence of Estrogen receptor (Homo sapiens) (P03372 whole entry, looked up, the tested form may be a part): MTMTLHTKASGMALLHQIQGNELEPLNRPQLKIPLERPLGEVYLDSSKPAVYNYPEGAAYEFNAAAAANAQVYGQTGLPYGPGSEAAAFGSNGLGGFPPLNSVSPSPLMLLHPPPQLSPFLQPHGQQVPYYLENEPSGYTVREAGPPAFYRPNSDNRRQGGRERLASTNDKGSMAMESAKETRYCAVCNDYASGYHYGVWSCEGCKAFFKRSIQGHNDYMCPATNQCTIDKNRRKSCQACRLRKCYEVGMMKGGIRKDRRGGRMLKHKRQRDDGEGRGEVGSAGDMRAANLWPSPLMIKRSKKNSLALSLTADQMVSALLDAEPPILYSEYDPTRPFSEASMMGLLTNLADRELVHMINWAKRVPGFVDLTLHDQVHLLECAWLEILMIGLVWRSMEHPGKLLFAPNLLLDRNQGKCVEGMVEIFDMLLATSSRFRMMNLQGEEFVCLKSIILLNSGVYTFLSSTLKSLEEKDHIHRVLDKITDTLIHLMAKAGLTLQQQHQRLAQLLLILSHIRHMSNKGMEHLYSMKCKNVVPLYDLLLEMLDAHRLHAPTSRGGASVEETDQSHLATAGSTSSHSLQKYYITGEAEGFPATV
Sequence of X-box-binding protein 1 (Homo sapiens) (P17861 whole entry, looked up): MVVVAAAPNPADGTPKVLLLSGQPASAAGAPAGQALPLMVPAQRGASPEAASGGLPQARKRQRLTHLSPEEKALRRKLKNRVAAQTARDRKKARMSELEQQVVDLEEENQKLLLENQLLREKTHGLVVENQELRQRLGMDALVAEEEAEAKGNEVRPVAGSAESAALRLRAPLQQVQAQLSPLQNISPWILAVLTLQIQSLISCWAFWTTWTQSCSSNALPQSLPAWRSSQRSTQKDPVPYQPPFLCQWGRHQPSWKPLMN
Sequence of Nuclear receptor subfamily 1 group I member 3 (Homo sapiens) (Q14994 whole entry, looked up, the tested form may be a part): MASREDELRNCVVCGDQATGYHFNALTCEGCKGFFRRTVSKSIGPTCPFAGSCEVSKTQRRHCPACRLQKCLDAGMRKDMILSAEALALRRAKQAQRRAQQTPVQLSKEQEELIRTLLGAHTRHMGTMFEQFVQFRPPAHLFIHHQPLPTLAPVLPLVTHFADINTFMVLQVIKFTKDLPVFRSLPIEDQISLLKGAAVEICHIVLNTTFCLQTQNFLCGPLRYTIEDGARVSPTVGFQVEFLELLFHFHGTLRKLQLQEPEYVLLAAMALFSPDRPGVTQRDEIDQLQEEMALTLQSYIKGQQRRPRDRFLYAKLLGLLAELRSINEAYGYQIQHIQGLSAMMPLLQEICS
Sequence of Bile acid receptor (Homo sapiens) (Q96RI1 whole entry, looked up, the tested form may be a part): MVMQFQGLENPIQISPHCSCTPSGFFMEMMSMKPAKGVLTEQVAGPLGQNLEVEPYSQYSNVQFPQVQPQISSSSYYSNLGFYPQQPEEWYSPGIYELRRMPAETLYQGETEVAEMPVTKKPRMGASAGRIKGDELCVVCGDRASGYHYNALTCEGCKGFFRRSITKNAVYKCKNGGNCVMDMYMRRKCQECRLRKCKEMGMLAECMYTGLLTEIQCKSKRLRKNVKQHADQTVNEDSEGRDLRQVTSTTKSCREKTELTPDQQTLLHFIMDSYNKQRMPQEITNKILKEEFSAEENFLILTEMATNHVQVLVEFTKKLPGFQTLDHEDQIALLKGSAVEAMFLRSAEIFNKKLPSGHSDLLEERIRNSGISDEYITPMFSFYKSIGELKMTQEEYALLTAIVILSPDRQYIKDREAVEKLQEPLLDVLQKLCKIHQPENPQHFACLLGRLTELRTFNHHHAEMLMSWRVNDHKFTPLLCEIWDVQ
Sequence of Estrogen-related receptor gamma (Homo sapiens) (P62508 whole entry, looked up, the tested form may be a part): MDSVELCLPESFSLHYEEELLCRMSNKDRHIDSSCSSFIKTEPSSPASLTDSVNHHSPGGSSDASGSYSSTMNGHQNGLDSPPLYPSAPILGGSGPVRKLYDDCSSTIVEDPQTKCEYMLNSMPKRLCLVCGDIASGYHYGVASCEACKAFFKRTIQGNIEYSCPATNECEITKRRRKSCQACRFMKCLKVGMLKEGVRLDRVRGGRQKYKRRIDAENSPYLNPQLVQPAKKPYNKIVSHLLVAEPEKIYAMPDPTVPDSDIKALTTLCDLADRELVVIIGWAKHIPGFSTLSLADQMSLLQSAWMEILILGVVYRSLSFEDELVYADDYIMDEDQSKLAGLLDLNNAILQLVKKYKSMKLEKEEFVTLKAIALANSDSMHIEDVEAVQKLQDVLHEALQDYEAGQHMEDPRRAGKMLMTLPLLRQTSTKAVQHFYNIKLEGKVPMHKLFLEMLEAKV
Sequence of Nuclear receptor subfamily 4 group A member 2 (Homo sapiens) (P43354 whole entry, looked up, the tested form may be a part): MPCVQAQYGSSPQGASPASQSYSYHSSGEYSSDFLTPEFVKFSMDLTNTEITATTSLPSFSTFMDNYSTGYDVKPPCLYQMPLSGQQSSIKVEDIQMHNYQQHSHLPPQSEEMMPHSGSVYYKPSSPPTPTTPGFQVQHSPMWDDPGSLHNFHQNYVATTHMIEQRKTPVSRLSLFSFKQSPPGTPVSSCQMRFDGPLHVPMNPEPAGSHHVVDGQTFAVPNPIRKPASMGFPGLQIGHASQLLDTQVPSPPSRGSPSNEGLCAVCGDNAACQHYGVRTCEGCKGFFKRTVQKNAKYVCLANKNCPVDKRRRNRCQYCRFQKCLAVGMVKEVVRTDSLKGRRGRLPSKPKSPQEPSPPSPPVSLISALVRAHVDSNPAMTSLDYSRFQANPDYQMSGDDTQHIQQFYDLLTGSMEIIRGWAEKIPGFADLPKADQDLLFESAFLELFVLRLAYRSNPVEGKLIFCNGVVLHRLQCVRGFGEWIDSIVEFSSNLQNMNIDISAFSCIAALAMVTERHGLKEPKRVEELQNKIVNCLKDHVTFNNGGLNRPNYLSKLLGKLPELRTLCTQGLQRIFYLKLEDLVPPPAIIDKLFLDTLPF
Sequence of Hepatocyte nuclear factor 4-alpha (Homo sapiens) (P41235 whole entry, looked up, the tested form may be a part): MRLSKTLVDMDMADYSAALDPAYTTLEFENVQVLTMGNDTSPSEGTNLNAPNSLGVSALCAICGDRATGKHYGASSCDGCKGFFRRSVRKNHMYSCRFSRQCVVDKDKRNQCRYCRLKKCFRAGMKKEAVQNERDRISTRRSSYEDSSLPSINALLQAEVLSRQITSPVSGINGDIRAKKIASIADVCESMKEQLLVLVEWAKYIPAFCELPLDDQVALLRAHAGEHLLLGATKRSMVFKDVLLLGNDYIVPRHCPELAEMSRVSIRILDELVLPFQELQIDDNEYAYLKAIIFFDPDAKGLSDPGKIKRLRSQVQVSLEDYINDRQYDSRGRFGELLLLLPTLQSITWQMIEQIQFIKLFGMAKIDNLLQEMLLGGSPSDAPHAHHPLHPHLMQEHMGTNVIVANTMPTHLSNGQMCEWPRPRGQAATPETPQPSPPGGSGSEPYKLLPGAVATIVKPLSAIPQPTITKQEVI

CC(C)C(=O)OCC=Cc1ccccc1
outcome [1]: inactive | outcome [2]: inactive | outcome [3]: inactive | outcome [4]: inactive | outcome [5]: inactive | outcome [6]: inactive | outcome [7]: inactive | outcome [8]: inactive | outcome [9]: inactive | outcome [10]: inactive | outcome [11]: inactive | outcome [12]: inactive | outcome [13]: inactive | outcome [14]: inactive

CCCC[N+](C)(CCCC)CCCC
outcome [1]: inactive | outcome [2]: inactive | outcome [3]: inactive | outcome [4]: inactive | outcome [5]: inactive | outcome [7]: inactive | outcome [8]: inactive | outcome [9]: inactive | outcome [15]: inactive | outcome [16]: inactive | outcome [12]: inactive | outcome [14]: inactive

CCCCC(CC)COCCO (configuration not stated)
outcome [1]: inactive | outcome [2]: inactive | outcome [3]: inactive | outcome [4]: inactive | outcome [5]: inactive | outcome [6]: inactive | outcome [7]: inactive | outcome [17]: inactive | outcome [9]: inactive | outcome [15]: inactive | outcome [18]: inactive | outcome [12]: inactive | outcome [14]: inactive

O=C1CCCCCCCCCCCC(=O)OCCO1
outcome [1]: inactive | outcome [2]: inactive | outcome [3]: inactive | outcome [4]: inactive | outcome [5]: inactive | outcome [19]: inactive | outcome [7]: inactive | outcome [8]: inactive | outcome [17]: inactive | outcome [9]: inactive | outcome [16]: inactive | outcome [11]: inactive | outcome [12]: inactive | outcome [13]: inactive | outcome [14]: inactive

CC(=O)OC(C)(C)C1CC=C(C)CC1 (configuration not stated)
outcome [1]: inactive | outcome [2]: inactive | outcome [3]: inactive | outcome [4]: inactive | outcome [5]: inactive | AC50 [6]: 61.7 µM (active) | outcome [7]: inactive | outcome [8]: inactive | outcome [20]: inactive | outcome [15]: inactive | outcome [12]: inactive | outcome [13]: inactive | outcome [14]: inactive

CN(C)CCC=C1c2ccccc2CCc2ccccc21
AC50 [1]: 22.1 µM (active) | outcome [2]: inactive | outcome [3]: inactive | AC50 [4]: 23.7 µM (active) | outcome [5]: inactive | AC50 [7]: 40 µM (active) | outcome [8]: inactive | outcome [9]: inactive | outcome [10]: inactive | outcome [15]: inactive | outcome [12]: inactive | outcome [14]: inactive

Cc1ccccc1S
AC50 [1]: 55.9 µM (active) | outcome [2]: inactive | outcome [3]: inactive | outcome [4]: inactive | outcome [5]: inactive | AC50 [7]: 75.5 µM (active) | outcome [8]: inactive | outcome [10]: inactive | outcome [11]: inactive | outcome [18]: inactive | outcome [14]: inactive

C[C@]12CC[C@@H]3c4ccc(O)cc4CC[C@H]3[C@@H]1CC[C@@H]2O
outcome [1]: inactive | outcome [2]: inactive | outcome [3]: inactive | AC50 [4]: 8.99 µM (active) and 4.21 µM (active) | outcome [4]: inactive | outcome [19]: inactive | outcome [7]: inactive | outcome [8]: inactive | outcome [20]: inactive | outcome [17]: inactive | outcome [9]: inactive | outcome [15]: inactive | outcome [16]: inactive | outcome [11]: inactive | outcome [18]: inactive | outcome [12]: inactive | outcome [13]: inactive | outcome [14]: inactive

CC(C)COC(=O)c1ccccc1O
outcome [1]: inactive | outcome [2]: inactive | outcome [3]: inactive | outcome [4]: inactive | outcome [5]: inactive | outcome [7]: inactive | outcome [8]: inactive | outcome [20]: inactive | outcome [9]: inactive | outcome [15]: inactive | outcome [18]: inactive | outcome [12]: inactive | outcome [13]: inactive | outcome [14]: inactive
